# PubChem BioAssay (EPA / NIEHS)
# Records with an inconclusive call do not appear. The source made the active and inactive calls. How the source made its calls, unless noted: active means hit-call score of the fitted dose curve at least 0.9, where 1 is the maximum; inactive means score below 0.9.
# Columns and labels:
# [1] = CCTE_Simmons_MITO_basal_resp_rate: CCTE's HepG2 Seahorse XF Respirometric Screening Assay at Basal Respiratory State, Simmons Lab (AID 2284001); conditions: actives raise or lower the signal
# How it was run: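 HepG2 oxygen consumption on Seahorse XF96 after compound injection, 7 concentrations 125 nM–100 uM final, reads every 6 min over 72 min. Triplicate biological replicates; bidirectional fit vs DMSO; fenpyroximate and 2,4-dinitrophenol controls.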
# [2] = CCTE_Simmons_MITO_max_resp_rate: CCTE's HepG2 Seahorse XF Respirometric Screening Assay at Maximal Respiratory State [uncoupled], Simmons Lab (AID 2284002); conditions: actives raise or lower the signal
# How it was run: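 Read-out is oxygen consumption rate at maximal respiration, taken after FCCP uncoupling of compound-treated HepG2 cells. Seven final concentrations from 125 nM to 100 uM were tested, each in three biological replicates.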
# [3] = CCTE_Simmons_MITO_inhib_resp_rate: CCTE's HepG2 Seahorse XF Respirometric Screening Assay at Inhibited Respiratory State [full ETC block], Simmons Lab (AID 2284006); conditions: actives raise or lower the signal
# How it was run: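 HepG2 oxygen consumption was measured by Seahorse XF after compound, FCCP, then rotenone/antimycin A injections. Seven concentrations from 125 nM to 100 uM (final) were tested, with 6-min kinetic reads over 72 minutes. Inhibited-state OCR was fitted bidirectionally against DMSO.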
# [4] = CCTE_Simmons_MITO_viability: CellTiter-Glo Viability Assessment for CCTE's HepG2 Seahorse XF Respirometric Screening Assay [post-hoc], Simmons Lab (AID 2284007; active means hit-call score of the fitted dose curve at least 0.9, where 1 is the maximum;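 on AC50: cells exposed to chemical for 90 min before the ATP read; actives lower ATP signal relative to DMSO baseline meaning reduced viability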)
# How it was run: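 HepG2 cells exposed 90 min to 7 concentrations from 125 nM to 100 uM final, then ATP measured by luciferase luminescence. Three biological replicates per concentration; DMSO vehicle; dichlone control at 10 nM–100 uM.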
# [5] = CCTE_Shafer_MEA_acute_spike_number: CCTE's Neural Acute Assay for Total Number of Spikes, Shafer Lab (AID 2284008);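 on AC50: curve fitted for decrease in spike count so AC50 reflects inhibitors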
# How it was run: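 Read-out is the total spike count over 40 min, expressed as percent change from each well's own pre-treatment baseline and fitted in the loss direction against DMSO. Rat cortical neurons were exposed at 0.03-40 uM on DIV 13 or 15.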
# [6] = CCTE_Shafer_MEA_acute_firing_rate_mean: CCTE's Neural Acute Assay for Mean Firing Rate, Shafer Lab (AID 2284009);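 further: analyzed for loss of signal so actives lower firing rate relative to DMSO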
# How it was run: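 Rat primary cortical neurons on 48-well MEA plates, dosed at 0.03-40 uM on DIV 13 or 15; 40 min spontaneous activity recorded at 37 C before and after compound. Spike rate per electrode averaged per well, expressed as percent change from baseline.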
smiles,measurement,setting,value
C=CCOC(=O)c1ccccc1C(=O)OCC=C,AC50,[1],36.2 µM (active)
same,outcome,[2],inactive
same,outcome,[3],inactive
same,outcome,[4],inactive
same,outcome,[5],inactive
same,outcome,[6],inactive
C=CCc1ccc(O)c(OC)c1,outcome,[5],inactive
same,outcome,[6],inactive
O=C(O)CCCCC(=O)O,outcome,[5],inactive
same,outcome,[6],inactive
CCCc1cc(=O)[nH]c(=S)[nH]1,outcome,[5],inactive
same,outcome,[6],inactive
CCCCC(CC)COC(=O)CC(C(=O)OCC(CC)CCCC)S(=O)(=O)O (configuration not stated),outcome,[1],inactive
same,AC50,[2],85.2 µM (active)
same,outcome,[3],inactive
same,AC50,[4],56.1 µM (active)
Cc1ccc(C(C)C)c(O)c1,outcome,[5],inactive
same,outcome,[6],inactive
Nc1ccccc1N,outcome,[5],inactive
same,outcome,[6],inactive
c1cc(-c2ccncc2)ccn1,outcome,[5],inactive
same,outcome,[6],inactive
CCOC(=O)C(C)(C)Oc1ccc(Cl)cc1,outcome,[5],inactive
same,outcome,[6],inactive
CN1CCCC1=O,outcome,[5],inactive
same,outcome,[6],inactive
CCCCCCCCCCO,outcome,[5],inactive
same,outcome,[6],inactive
Clc1cc(Cl)c(Cl)cc1Cl,outcome,[5],inactive
same,outcome,[6],inactive
NCC1(Cc2noc(=O)[nH]2)CCCCC1,outcome,[5],inactive
same,outcome,[6],inactive
Cc1oc(-c2ccccc2)nc1CCOc1cccc2c1ccn2CCC(=O)O,AC50,[1],3.11 µM (active)
same,outcome,[2],inactive
same,outcome,[3],inactive
same,outcome,[4],inactive
Cc1ccc2ncccc2c1,outcome,[5],inactive
same,outcome,[6],inactive
FC(F)(F)C(F)(F)C(F)(F)C(F)(F)C(F)(F)C(F)(F)CCI,outcome,[5],inactive
same,outcome,[6],inactive
COc1cc(S(=O)(=O)O)c(C)cc1N=Nc1c(O)ccc2cc(S(=O)(=O)O)ccc12,AC50,[1],38.7 µM (active)
same,outcome,[2],inactive
same,AC50,[3],23.8 µM (active)
same,AC50,[4],50 µM (active)
NS(=O)(=O)c1cc2c(cc1Cl)NCNS2(=O)=O,outcome,[5],inactive
same,outcome,[6],inactive
CNCc1cc(F)ccc1Oc1ccc(Cl)c(Cl)c1,AC50,[5],3.97 µM (active)
same,AC50,[6],2.55 µM (active)
CC(=O)C(C)=CC1C(C)=CCCC1(C)C (configuration not stated),outcome,[5],inactive
same,outcome,[6],inactive
Cc1c(C(=O)O)c(O)cc2c1C(=O)c1c(O)c([C@@H]3O[C@H](CO)[C@@H](O)[C@H](O)[C@H]3O)c(O)c(O)c1C2=O,outcome,[1],inactive
same,outcome,[2],inactive
same,AC50,[3],3.25 µM (active)
same,AC50,[4],40.1 µM (active)
CCCCCCCCCCCCCCCCCC(=O)O,outcome,[5],inactive
same,outcome,[6],inactive
Nc1ccc2c(c1)C(=O)c1ccccc1C2=O,outcome,[5],inactive
same,outcome,[6],inactive
C[Si]1(C)O[Si](C)(C)O[Si](C)(C)O[Si](C)(C)O1,outcome,[5],inactive
same,outcome,[6],inactive
Nc1nc(N)c2nc(CNc3ccc(C(=O)N[C@@H](CCC(=O)O)C(=O)O)cc3)cnc2n1,outcome,[5],inactive
same,outcome,[6],inactive
